# Source: PubChem (National Center for Advancing Translational Sciences (NCATS))
# 12-LOX inh – ALOX12 (human) lipoxygenase inhibition. purified 12hLO, xylenol orange hydroperoxide absorbance. 580,000 tested, 1.1% active. P18054. Potency, µM (doses to about 108 µM), inactives show at the top dose activity change, negative = inhibition, hits mostly inhibitors; further: potency means the concentration at half of the fitted maximal effect
# Target sequence (P18054 whole entry, looked up): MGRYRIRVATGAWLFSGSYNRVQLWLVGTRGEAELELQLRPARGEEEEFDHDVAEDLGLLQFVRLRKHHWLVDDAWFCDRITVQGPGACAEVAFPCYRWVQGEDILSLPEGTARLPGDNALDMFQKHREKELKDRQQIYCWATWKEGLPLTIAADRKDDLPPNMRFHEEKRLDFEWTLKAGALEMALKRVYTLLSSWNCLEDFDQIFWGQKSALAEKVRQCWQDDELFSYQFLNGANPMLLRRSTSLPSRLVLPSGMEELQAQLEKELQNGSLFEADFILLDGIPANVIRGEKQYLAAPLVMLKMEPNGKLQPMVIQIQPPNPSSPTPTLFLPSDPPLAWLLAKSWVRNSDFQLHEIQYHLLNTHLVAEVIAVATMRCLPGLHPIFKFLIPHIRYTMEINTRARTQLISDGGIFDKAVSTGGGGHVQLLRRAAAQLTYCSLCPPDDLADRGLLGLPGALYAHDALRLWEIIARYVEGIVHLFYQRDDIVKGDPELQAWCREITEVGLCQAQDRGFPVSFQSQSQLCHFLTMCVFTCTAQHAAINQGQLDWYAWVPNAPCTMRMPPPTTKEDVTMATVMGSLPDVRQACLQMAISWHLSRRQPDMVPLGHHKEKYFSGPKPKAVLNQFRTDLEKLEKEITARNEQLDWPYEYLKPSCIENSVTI
#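 Purified human 12hLO at 150 nM in 25 mM Hepes, 0.01% Triton X-100, pH 7.0, preincubated 15 min at room temperature with compound. Reaction started with 40 uM arachidonic acid, 30 min at room temperature. Hydroperoxide measured by Fe-xylenol orange, 573/405 nm absorbance ratio.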
# HT1080 IDH1KD tx – kills HT-1080 cells with IDH1 knockdown; Potency, µM (highest dose often 46.1 µM), for the others: top-dose activity, negative = toxicity, hits mostly cytotoxic; 360,000 tested, 2% active; HT-1080 IDH1 knockdown viability, ATP luminescence, 48 h;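 further: potency means the concentration at half of the fitted maximal effect; 0% = DMSO wells and -100% = cell-free medium wells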
#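 CellTiter-Glo luminescence after 48 h compound exposure at 37 degrees C of IDH1-knockdown HT-1080 cells in 5% FBS RPMI. %Activity scaled between DMSO wells and cell-free media wells, with curves fitted and assigned curve classes.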
# IL1B secr inh – inflammasome signaling inhibition, IL-1 beta readout; THP-1 LPS/ATP IL-1B secretion, AlphaLISA, 16 h; active compounds read low; activity change, % at 57.5 µM; 360,000 tested, 4.7% active; AID 743279; in the data active means activity change below about -50%; inconclusive means mostly about -30% to -49%
#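 Secreted IL-1B measured by AlphaLISA bead assay after 16 h compound exposure of THP-1 cells; compounds (final up to 57.5 uM) added 1 h before LPS (250 ng/mL) and ATP (1.25 mM) stimulation; lower signal means less secretion.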
# HT1080-NT tox – kills 2HG-producing HT-1080-NT fibrosarcoma cells | HT-1080-NT fibrosarcoma viability, CellTiter-Glo ATP luminescence, 48 h | Potency, µM (highest dose often 46.1 µM), for the others: at the top dose activity, negative = less viability, usual class: cytotoxic | 360,000 tested, 1.6% active;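 further: NT is the 2HG producing partner of a matched IDH1 knockdown line; potency means the concentration at half of the fitted maximal effect; 0% = DMSO-treated cells and -100% = media-only wells without cells; nearly all actives have a fitted effect of over 55% in size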
#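 Viability of the 2HG-overproducing fibrosarcoma line after 48 hours of compound exposure at 37 degrees C was determined by luminescence with CellTiter-Glo, and concentration-effect curves were then fitted and categorized.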
# TDP1 cell noCPT – qHTS for Inhibitors of human tyrosyl-DNA phosphodiesterase 1 (TDP1): qHTS in cells in absence of CPT; DT40 Tdp1-/- hTDP1 cells, no CPT, ATP luminescence, 48 h; Potency, µM (doses to about 46.2 µM), for the others: at the highest dose activity change, negative = growth inhibition, actives largely listed as inhibitors; 420,000 tested, 15% active; AID 686978, 2013; further: potency means the concentration at half of the fitted maximal effect; nearly all actives have a fitted effect of over 55% in size
#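 Growth of hTDP1-complemented DT40 Tdp1-knockout cells is measured by ATP luminescence after at least 48 hr compound exposure at 37 °C, with DMSO substituting for the 20 nM CPT used in the parallel screen.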
# DT40 TDP1 CPT – DT40-hTDP1 cell growth loss with CPT. chicken DT40 Tdp1-/-;hTDP1 cells + 20 nM CPT, ATP luminescence, 48 h. Potency, µM (titrated, usually from 46.2 µM), for the others: top-dose activity change, negative = growth inhibition, most hits filed as inhibitors. 420,000 tested, 12% active. AID 686979; further: potency means the concentration at half of the fitted maximal effect; nearly all actives have a fitted effect of over 55% in size
#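 Chicken DT40 Tdp1-/- cells complemented with human TDP1, 400 cells/well, exposed to compounds plus 20 nM camptothecin for at least 48 h at 37 C; viability read as ATP content by CellTiter-Glo luminescence.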
# * hit, by the source's call; ? = inconclusive; . = no result shown; ! = not active in a repeat; [ ] = another dose, or the depositor's remark. The sample as a whole holds a higher share of hits than the screen did. Unless noted, the call rests on the fitted dose curve; in most records, active means well fitted curve in the direction sought with a large enough effect; inconclusive means small, poorly fitted or top-dose-only effect, or another doubt; inactive means no such curve, though single readings can be large; an effect the other way counts as inactive or inconclusive. Unless noted, on the % scale 0 is the no-effect control and ±100 the full control effect.
SMILES,12-LOX inh,HT1080 IDH1KD tx,IL1B secr inh,HT1080-NT tox,TDP1 cell noCPT,DT40 TDP1 CPT
COc1ccc(-c2ccc(SC)nn2)cc1,37%,23µM*,-14,21µM*,?,-29%
c1cnn(CC2CN(Cc3cc4n(n3)CCNC4)CCCO2)c1 (stereo not given),-16%,.,.,.,.,.
Cc1ccc2nc(N3CCN(C(=O)c4cccs4)CC3)c(C#N)cc2c1,?,-4%,-59*,-3%,15µM*,21µM*
Cc1ccc(C(CNC(=O)c2cc(=O)c3cc(C)c(C)cc3o2)N2CCCCC2)o1 (stereo not given),-21%,.,.,.,.,.
O=C(Nc1nc(-c2ccc(F)c(F)c2)cs1)Nc1ccc(F)cc1F,0%,-18%,-8,-27%,0.65µM*,1.6µM*
CS(=O)(=O)c1ccc(C(=O)OCC(=O)N2CCOCC2)cc1[N+](=O)[O-],-19%,.,.,.,.,.
COc1cc(/C=C2\SC(N3CCc4ccccc4C3)=NC2=O)cc(OC)c1OC,-15%,10%,-67*,1%,16µM*,21µM*
Cn1c(O)c(N=NC(=O)Cn2c(C(F)(F)F)nc3ccccc32)c2ccccc21,-11%,9%,11,1%,13µM*,21µM*
O=C(CSc1nc2ccccc2c(=O)n1CCCN1CCOCC1)c1c[nH]c2ccccc12,-15%,?,-110*,?,?,?
Cc1ccccc1OCC(=O)NNC(=O)Cn1[nH]c(=O)c2ccccc2c1=O,1%,-21%,22,-5%,?,8.2µM*
O=C(c1ccco1)[C@@H]1[C@@H]2C(=O)N(c3ccc(F)cc3)C(=O)[C@@H]2[C@H]2C=Cc3ccccc3N21,?,-14%,-18,-15%,18µM*,6.5µM*
Clc1ccc(Cn2cc3c(n2)-c2cc4ccccc4n2C3)cc1,.,.,.,.,13µM*,?
CCCC(=O)Nc1nnc(SCc2cc(=O)c3ccc(C)cc3[nH]2)s1,-15%,.,.,.,0.73µM*,1.5µM*
Cc1ccc(NC(=O)CCc2nc3sc4c(c3c(=O)[nH]2)CCCC4)nc1,.,1%,24,3%,-28%,3%
CCc1sc(C(=O)N2CCCCCC2)cc1Br,-4%,.,.,.,.,.
COc1ccccc1C(=O)NC1CC(C)(C)NC(C)(C)C1,6%,11%,21,2%,1%,-1%
CC1(C(=O)Nc2ccc(F)c(Cl)c2)Cc2c(-c3ccccc3)ccnc2O1 (stereo not given),?,?,-11,?,?,?
CCCc1nn2c(=O)cc(COC(=O)c3cccc(NC(=O)COc4ccccc4C)c3)nc2s1,-8%,.,.,.,18µM*,?
Cc1cccc(C)c1NC(=O)COC(=O)c1ccc2c(c1)OCO2,0%,5%,-4,12%,?,-4%
CCCc1[nH]nc2c1C(c1ccccc1OC)C(C#N)=C(N)O2 (stereo not given),?,-2%,-53*,-3%,?,?
COCC1CN(S(=O)(=O)c2ccc(C)c(F)c2)CC12CCNCC2 (stereo not given),25%,.,.,.,.,.
N#CC1(c2ccc(NC(=O)Cc3ccc(Br)cc3)cc2)CCCC1,-28%,.,.,.,.,.
COC(=O)c1c(NC(=O)/C=C/C(=O)O)sc(C)c1-c1ccc(C(C)C)cc1,-1%,?,-101*,?,21µM*,4.6µM*
Cc1c(Cl)ccc2sc(NC(=O)c3ccc(S(=O)(=O)N4CCCc5ccccc54)cc3)nc12,?,.,.,.,18µM*,?
O=C(COC(=O)CC12CC3CC(CC(Br)(C3)C1)C2)Nc1ccccc1[N+](=O)[O-],-8%,.,.,.,.,.
SMILES,12-LOX inh,HT1080 IDH1KD tx,IL1B secr inh,HT1080-NT tox,TDP1 cell noCPT,DT40 TDP1 CPT
O=C(CCc1ccccc1)N1CCCC(Cc2nc(C3CCOCC3)no2)C1 (stereo not given),10%,.,.,.,.,.
COc1cc(/C=N/NC(=O)c2ccccc2Cl)ccc1Oc1ccc([N+](=O)[O-])cn1,-1%,-20%,17,-23%,?,?
COc1cccc(CN(C)C(=O)c2cnn(-c3ncc4c(n3)-c3ccccc3CCC4)c2C)c1,?,.,.,.,23µM*,18µM*
Cc1c(C(N)=O)sc2ncn(CC(=O)N(C)C3CCCCC3)c(=O)c12,-18%,4%,0,-4%,-8%,-4%
C=CC(=O)N1C/C(=C/c2ccccc2)C(=O)/C(=C\c2ccccc2)C1,-18%,4.1µM*,-103*,-2%,0.73µM*,0.73µM*
C=CCC[C@@H](Cc1ccc(F)cc1)C(=O)OC[C@@H](NC(=O)[C@H](CC=C)CC(=O)NCCO)C(C)(C)C,2%,2%,5,12%,?,?
COc1ccc(C(=O)N2CCCC(c3nc(CCOCC4CCCC4)no3)C2)cc1F (stereo not given),3%,.,.,.,.,.
O=C(NCCCO)c1ccc(-c2ncc3cnc(-c4cccc(F)c4)cn23)cc1,2%[176 µM],.,.,.,.,.
COCc1c(C(=O)N2CCN(c3ccccc3)CC2)cnn1-c1nccc(-c2ccco2)n1,5%,.,.,.,-29%,29%[9.04 µM]
COc1ccc2c(C)c(CC(=O)Nc3ccc4c(c3)OCCO4)c(=O)oc2c1C,-1%,.,.,.,.,.
C=CCOc1ccc(CN(C)CC(O)COc2ccc(CCC(C)=O)cc2)cc1 (stereo not given),-26%,-7%,-17,-16%,16µM*,?
Cc1ccc(-c2cccc(C(=O)NCc3ccccc3)n2)c2ccccc12,-6%,?,-11,?,?,?
CCOc1ccccc1CNC(=O)c1cc2n(n1)CC(c1ccc(Cl)cc1)OC2 (stereo not given),-5%,.,.,.,.,.
COc1ccc(C(=O)COC(=O)c2cccc(NC(=O)c3ccc(OC)c(OC)c3)c2)cc1,-25%,.,.,.,10µM*,18µM*
COc1cccc(CN2CCC2(C)C(=O)NCc2cccc(C(F)(F)F)c2)c1OC (stereo not given),-1%,?,-1,?,13µM*,13µM*
Cc1ccc(CNC(=O)C(=O)Nc2c3c(nn2-c2ccc(F)cc2)CSC3)cc1,-1%,.,.,.,5.2µM*,?
O=C(NCCN1CCOCC1)c1ccc2ccccc2c1,151%,-15%,18,-7%,-14%,21µM*
